Reference: the supplement of paper PMC6555819

These sequences were tested on RARg homodimer (NR concentration 270 nM) (assay: PBM binding z-score (relative to random genomic background probes); higher = stronger binding; sequences stand for … in GC…GCGATTGACAGCGTAGAATGAAGG).
In short: (§1)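 The probes on custom Agilent 4×180K protein-binding microarrays were double-stranded, with 34-nt variable regions bearing direct-repeat seeds, single-nucleotide variants, half-site ablations and random human genomic background sequences. Incubation lasted 1 h with ligand-free nuclear receptor dimers in PBS pH 7.4, 2% milk, 0.02% Triton X-100, 1 mM DTT, 0.2 mg/mL BSA and 0.4 mg/ml salmon testes DNA. Antibodies against each partner (one per run) detected bound dimers, and fluorescence scans were regression-normalized. Binding z-scores take the random background probes as reference.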

Sequence	PBM binding z-score
TCTCGGAGGACACAAAGGTCAGAGCTTTCCAGAG	5.32
ACTAGTTGGTCAGCTGAGGTCACACCCAATTCGG	3.86
TAGCCTAGGTCATTCAGGGGCCAGCATAGAAAGC	4.44
CGTCCAAGGTCACGGTCAGTGAAAGAGACTCGAA	8.03
AGAATGAGGTCATTAAGATCAGGGAATTGCGGTC	5.03
GCTTACGGGTCCAAGGTTATAGCATGAATAGAAT	0.599
TACCCTAGGTCATTGGGCCAGTATAGTACGCATC	4.3
CGTCAAAGATCAAGGTAACGTAACAGAAAGCAGC	0.612
CCTTACGGGTCACGTGGTTATAGCACGACGAGCG	5.1
AACGAAAGGTCGAAGGTGAGTATACCCACCCGAA	3.96
CAAACTAGGTCACTAAAGGTCAAAGTCGAATGAC	7.86
ATATGTAGGTTATCTGGGGTCATTCAGACTAGGC	3.58
CGTCCGAGGTCATAGGAGGTCAGTGAAGACAGAT	7.76
GCTGCTAGGTCAACTGATGGTCACCTAAAGCTCG	5.1
CCTACTGGGCCAAAAAGGTCATTGATGCCGATAA	4.42
CGAACAAGGTCATCCAGGACAGTGAATACATTGA	6.49
TCTTGTAGGTCAATAGAGGTTAAGAAAGTGCGCT	5.15
GATACAGGGTCAAGGTCAGAGTACGCGTATTGAT	6.78
TAGCCTAGGTCGTTCAGGGGCCAGTATAGAAAGC	1.27
ATATGTAGGTTAAGCGTCATTCAGGTTGGTTCGC	0.763

Sequence	PBM binding z-score
AGAATGGGGTTATACGTAGATCAGGGAAGAAAGT	0.984
AATAAAGGGTCATCGTAGGCCAGAGTACGCACAG	6.51
CGTCAAAGTTCAAGGTCACGTAACAGAAAGCAGC	8.05
CAGCATAGGTCAGGGCCAGTATAGGAGGAACGTT	4.39
TTGCCTAGGTCATTGGGCCAGTATAGTACGCATC	4.22
TATAAAGGGTCAAAGGCCAGAGTACGAATGTCGA	6.63
TAGCCTAGGTCATTCAGGGGCCACTATAGAAAGC	4.76
AGTCAAAGTTTATCTAGGTAACGTAAGATATGCT	1.41
CGAACTACGTCATCCAGGACAGTGAATACATTGA	0.537
CGCACTAGGTCATCCAGGACAGTGAATACATTGA	4.51
CGTCCAAGGTCTAGGTCAGTGAAAGAGACTCGAA	2.4
CAAACTAGTTCAAGAGGTCAAAGTCCGCTTCCCG	5.81
ATATGTAGGTTGGGGTCATTCAGAAAGTAGGGAA	3.36
CGTCCAAGGACAATGCTAGGTCAGTGAAAGCATT	1.85
CCAGACAGGTGAGAAGGTAACTCAGCCTCGATTA	0.652
CATACAGGGTCGGCTAGGCCAGAGTAGGGACGGC	1.16
ACTCGGAGGACAAAGGTCAGGGCTACGCCAGTGA	5.95
TTACCAAGGTGAACGGTCGTTGATGCACGCCTTG	0.84
GTTACAGGGTCAAGGCCAGAGTACGCGTATTGAT	5.24

The sequences below were run on RXRa DBDmut IVT, anti-RXR (DBD mutation: RXRa K156A/R161A, NR concentration 90 nM) in the same assay as above.
In short: as §1

Sequence	PBM binding z-score
TCTCGGAGGACACAAAGGTCAGAGCTTTCCAGAG	0.957
ACTAGTTGGTCAGCTGAGGTCACACCCAATTCGG	1.34
TAGCCTAGGTCATTCAGGGGCCAGCATAGAAAGC	1.98
CGTCCAAGGTCACGGTCAGTGAAAGAGACTCGAA	4.12
AGAATGAGGTCATTAAGATCAGGGAATTGCGGTC	4.81
GCTTACGGGTCCAAGGTTATAGCATGAATAGAAT	2.18
TACCCTAGGTCATTGGGCCAGTATAGTACGCATC	1.87
CGTCAAAGATCAAGGTAACGTAACAGAAAGCAGC	-0.147
CCTTACGGGTCACGTGGTTATAGCACGACGAGCG	1.32
AACGAAAGGTCGAAGGTGAGTATACCCACCCGAA	1.05
CAAACTAGGTCACTAAAGGTCAAAGTCGAATGAC	2.41
ATATGTAGGTTATCTGGGGTCATTCAGACTAGGC	2.58
CGTCCGAGGTCATAGGAGGTCAGTGAAGACAGAT	4.48
GCTGCTAGGTCAACTGATGGTCACCTAAAGCTCG	1.29
CCTACTGGGCCAAAAAGGTCATTGATGCCGATAA	0.661
CGAACAAGGTCATCCAGGACAGTGAATACATTGA	4.2
TCTTGTAGGTCAATAGAGGTTAAGAAAGTGCGCT	1.88
GATACAGGGTCAAGGTCAGAGTACGCGTATTGAT	2.78
TAGCCTAGGTCGTTCAGGGGCCAGTATAGAAAGC	0.406
ATATGTAGGTTAAGCGTCATTCAGGTTGGTTCGC	0.559

Sequence	PBM binding z-score
AGAATGGGGTTATACGTAGATCAGGGAAGAAAGT	2.16
AATAAAGGGTCATCGTAGGCCAGAGTACGCACAG	3.4
CGTCAAAGTTCAAGGTCACGTAACAGAAAGCAGC	4.52
CAGCATAGGTCAGGGCCAGTATAGGAGGAACGTT	0.209
TTGCCTAGGTCATTGGGCCAGTATAGTACGCATC	1.9
TATAAAGGGTCAAAGGCCAGAGTACGAATGTCGA	3.06
TAGCCTAGGTCATTCAGGGGCCACTATAGAAAGC	1.94
AGTCAAAGTTTATCTAGGTAACGTAAGATATGCT	1.93
CGAACTACGTCATCCAGGACAGTGAATACATTGA	0.498
CGCACTAGGTCATCCAGGACAGTGAATACATTGA	2.26
CGTCCAAGGTCTAGGTCAGTGAAAGAGACTCGAA	0.323
CAAACTAGTTCAAGAGGTCAAAGTCCGCTTCCCG	3.18
ATATGTAGGTTGGGGTCATTCAGAAAGTAGGGAA	3.69
CGTCCAAGGACAATGCTAGGTCAGTGAAAGCATT	0.603
CCAGACAGGTGAGAAGGTAACTCAGCCTCGATTA	0.16
CATACAGGGTCGGCTAGGCCAGAGTAGGGACGGC	-0.309
ACTCGGAGGACAAAGGTCAGGGCTACGCCAGTGA	0.934
TTACCAAGGTGAACGGTCGTTGATGCACGCCTTG	-0.078
GTTACAGGGTCAAGGCCAGAGTACGCGTATTGAT	2.91
